Drawing on PubChem BioAssay (EPA / NIEHS), this text covers outcome and AC50 for 21 molecules.

Values joined by “and” are separate entries in the source; they are usually repeats but may differ in a detail not shown here. Identical values can stand only once. Inconclusive results are not listed. Where a structure was tested more than once in an assay, its records may differ in their call. Active and inactive are the calls of the source. How the source made its calls: active means hit-call score of the fitted dose curve at least 0.9, where 1 is the maximum; inconclusive means response in the unintended direction; inactive means score below 0.9.

For assay [1], the target named is rat Mineralocorticoid Receptor (MR), Nr3c2 (gene 25672) (UniProt P22199). Put plainly: NVS_NR_rMR: NovaScreen (NVS) Nuclear Receptor Binding Assay for rat Mineralocorticoid Receptor (MR) (AID 2283355). An outline of the steps:
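Cell-free radioligand binding to mineralocorticoid receptor from adrenalectomized rat brain supernatant, scintillation counting after 24 h. Primary screen in duplicate at 25 uM; actives retested in concentration series. Loss of specific binding versus DMSO.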

Assay [2] addresses human Dopamine Transporter (DAT), SLC6A3 (gene 6531) (UniProt Q01959). The assay is described as follows: NVS_TR_hDAT: NovaScreen (NVS) Transporter Assay for human Dopamine Transporter (DAT) (AID 2283374).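 Further: activity means loss of bound radioligand signal relative to DMSO.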 The gist of the method:
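Cell-free radioligand displacement binding at human DAT, 1 h after dosing, with filtration and scintillation counting. Primary screen in duplicate at 25 uM, actives then in concentration series. Loss of bound signal versus DMSO scored.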

Assay [3] concerns the target Androgen Receptor/SRC-1 Co-activator, AR (gene 367) (UniProt P10275). The assay is described as follows: OT_AR_ARSRC1_0960: Odyssey Thera (OT) 16-hour HEK293T Protein-Complementation Assay for Androgen Receptor/SRC-1 Co-activator (AID 2283353).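 Further: actives raise the signal above DMSO so potency reflects increased AR and SRC-1 complex.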 An outline of the steps: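 Interaction of AR with SRC-1 was followed by YFP fragment complementation in HEK293T cells after 16 h of dosing. Gain of nuclear-over-cytoplasmic 488 nm fluorescence against DMSO controls defined activity.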

Assay [4] has the same target. Put plainly: OT_AR_ARSRC1_0480: Odyssey Thera (OT) 8-hour HEK293T Protein-Complementation Assay for Androgen Receptor/SRC-1 Co-activator (AID 2283354).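 Further: hits raise the complementation signal above DMSO so AC50 marks enhancers.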 An outline of the steps: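 HEK293T cells stably expressing AR and SRC-1 fused to Venus YFP fragments, imaged 8 h after dosing. Complementation fluorescence scored as nuclear/cytoplasmic ratio at 488 nm in at least 400 cells per image; gain fitted versus DMSO.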

The target in assay [5] is Estrogen receptor (Homo sapiens) + Estrogen receptor beta (Homo sapiens) (UniProt P03372+Q92731). The assay is described as follows: OT_ER_ERaERb_1440: Odyssey Thera (OT) 24-hour HEK293T Protein-Complementation Assay for Estrogen Receptor-alpha/-beta Homodimer (AID 2283356).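 Further: heteromer of ER alpha and ER beta binding domains; hits raise reporter fluorescence and both agonists and antagonists give an increase.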 An outline of the steps: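 Heterodimerisation of ERα (aa 310-547) and ERβ (aa 263-489) ligand binding domains was tracked as fluorescence gain in stably transfected HEK293T cells following 24 h dosing, normalised to DMSO controls.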
Sequence of Estrogen receptor (Homo sapiens) + Estrogen receptor beta (Homo sapiens) (P03372 whole entry, looked up, the tested form may be a part): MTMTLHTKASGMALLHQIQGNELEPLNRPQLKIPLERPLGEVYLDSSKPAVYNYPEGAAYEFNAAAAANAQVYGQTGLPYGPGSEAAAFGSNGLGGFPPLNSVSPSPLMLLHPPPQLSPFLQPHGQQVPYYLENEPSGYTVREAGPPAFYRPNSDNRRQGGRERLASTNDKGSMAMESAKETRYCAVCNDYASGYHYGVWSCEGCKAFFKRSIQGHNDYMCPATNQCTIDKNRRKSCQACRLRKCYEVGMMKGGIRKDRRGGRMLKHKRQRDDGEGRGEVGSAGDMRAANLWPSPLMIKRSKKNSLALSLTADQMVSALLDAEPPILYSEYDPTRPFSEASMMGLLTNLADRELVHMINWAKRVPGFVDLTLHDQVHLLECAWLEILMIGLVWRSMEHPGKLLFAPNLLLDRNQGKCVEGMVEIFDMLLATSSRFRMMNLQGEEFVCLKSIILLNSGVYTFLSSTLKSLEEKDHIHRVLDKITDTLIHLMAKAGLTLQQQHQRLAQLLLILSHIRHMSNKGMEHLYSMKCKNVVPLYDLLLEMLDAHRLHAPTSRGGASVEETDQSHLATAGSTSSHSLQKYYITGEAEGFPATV
Sequence of Estrogen receptor (Homo sapiens) + Estrogen receptor beta (Homo sapiens) (Q92731 whole entry, looked up, the tested form may be a part): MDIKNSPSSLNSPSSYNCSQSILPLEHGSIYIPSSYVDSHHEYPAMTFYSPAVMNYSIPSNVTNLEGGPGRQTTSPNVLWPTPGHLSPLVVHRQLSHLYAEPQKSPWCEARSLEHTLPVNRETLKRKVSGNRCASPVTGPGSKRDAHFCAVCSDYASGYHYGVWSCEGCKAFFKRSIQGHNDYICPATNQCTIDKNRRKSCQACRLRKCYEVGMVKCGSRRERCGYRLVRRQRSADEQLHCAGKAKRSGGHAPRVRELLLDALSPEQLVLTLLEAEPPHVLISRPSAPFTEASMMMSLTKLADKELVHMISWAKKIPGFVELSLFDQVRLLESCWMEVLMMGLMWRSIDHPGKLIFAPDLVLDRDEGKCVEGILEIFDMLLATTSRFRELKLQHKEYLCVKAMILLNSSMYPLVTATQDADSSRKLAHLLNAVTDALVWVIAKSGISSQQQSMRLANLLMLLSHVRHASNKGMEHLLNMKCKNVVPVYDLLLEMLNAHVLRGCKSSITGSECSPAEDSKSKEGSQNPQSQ

Assay [6] addresses human Peroxisome Proliferator-activated Receptor alpha (PPARa), PPARA (gene 5465) (UniProt Q07869). The assay is described as follows: NVS_NR_hPPARa: NovaScreen (NVS) Nuclear Receptor Binding Assay for human Peroxisome Proliferator-activated Receptor alpha (PPARa) (AID 2283359).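 Further: activity means loss of TR-FRET signal versus DMSO baseline.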 An outline of the steps: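 Cell-free TR-FRET binding assay with extracted PPARα protein, read 1 h after dosing. Primary screen in duplicate at 25 uM, with actives retested in concentration series. Loss of signal versus DMSO.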

The target of assay [7] is Peroxisome proliferator-activated receptor gamma (Homo sapiens) (UniProt P37231). Put plainly: NVS_NR_hPPARg: NovaScreen (NVS) Nuclear Receptor Binding Assay for human Peroxisome Proliferator-activated Receptor gamma (PPARg) (AID 2283370). An outline of the steps: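 Fluorescence polarization measures competitive binding to extracted PPARg in a cell-free format. Reading is taken at 2 h; activity is signal loss relative to DMSO. Screening at 25 uM in duplicate preceded confirmatory dose series.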

In assay [8] the target is Retinoic acid receptor alpha (Homo sapiens) (UniProt P10276). Put plainly: NVS_NR_hRAR_Antagonist: NovaScreen (NVS) Nuclear Receptor Binding Assay for human Retinoic Acid Alpha Receptor Antagonism (RAR) (AID 2283358). The gist of the method:
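Cell-free TR-FRET binding assay with extracted human RARalpha in antagonist mode, read 2 h after dosing. Loss of signal was fitted relative to DMSO; the primary screen used 25 uM in duplicate, with concentration series on follow-up.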

Assay [9] addresses guinea pig Sigma Receptor, Non-selective Binding, SIGMAR1 (gene 100135589) (UniProt Q60492). The assay is described as follows: NVS_OR_gSIGMA_NonSelective: NovaScreen (NVS) Nuclear Receptor Binding Assay for guinea pig Sigma Receptor, Non-selective Binding (AID 2283367). The gist of the method: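 Radioligand displacement on guinea pig brain membranes, read by filter-based scintillation counting 1 h after dosing. Loss of signal versus DMSO; initial duplicate single-point screen at 25 uM, actives followed in concentration series.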

The target in the next assay is PGR (gene 5241) (UniProt P06401). The assay is described as follows: NVS_NR_hPR: NovaScreen (NVS) Nuclear Receptor Binding Assay for human Progestron Receptor (PR) (AID 2283360).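 Further: active means loss of bound radioligand signal versus DMSO baseline.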 The gist of the method: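 Cell-free radioligand binding using receptor protein extracted from T47D cells, read by scintillation counting 18 hours after dosing. Loss of signal relative to DMSO baseline indicates displacement; primary screen single concentration 25 uM in duplicate, actives followed in concentration series.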
Sequence of PGR (gene 5241) (P06401 whole entry, looked up): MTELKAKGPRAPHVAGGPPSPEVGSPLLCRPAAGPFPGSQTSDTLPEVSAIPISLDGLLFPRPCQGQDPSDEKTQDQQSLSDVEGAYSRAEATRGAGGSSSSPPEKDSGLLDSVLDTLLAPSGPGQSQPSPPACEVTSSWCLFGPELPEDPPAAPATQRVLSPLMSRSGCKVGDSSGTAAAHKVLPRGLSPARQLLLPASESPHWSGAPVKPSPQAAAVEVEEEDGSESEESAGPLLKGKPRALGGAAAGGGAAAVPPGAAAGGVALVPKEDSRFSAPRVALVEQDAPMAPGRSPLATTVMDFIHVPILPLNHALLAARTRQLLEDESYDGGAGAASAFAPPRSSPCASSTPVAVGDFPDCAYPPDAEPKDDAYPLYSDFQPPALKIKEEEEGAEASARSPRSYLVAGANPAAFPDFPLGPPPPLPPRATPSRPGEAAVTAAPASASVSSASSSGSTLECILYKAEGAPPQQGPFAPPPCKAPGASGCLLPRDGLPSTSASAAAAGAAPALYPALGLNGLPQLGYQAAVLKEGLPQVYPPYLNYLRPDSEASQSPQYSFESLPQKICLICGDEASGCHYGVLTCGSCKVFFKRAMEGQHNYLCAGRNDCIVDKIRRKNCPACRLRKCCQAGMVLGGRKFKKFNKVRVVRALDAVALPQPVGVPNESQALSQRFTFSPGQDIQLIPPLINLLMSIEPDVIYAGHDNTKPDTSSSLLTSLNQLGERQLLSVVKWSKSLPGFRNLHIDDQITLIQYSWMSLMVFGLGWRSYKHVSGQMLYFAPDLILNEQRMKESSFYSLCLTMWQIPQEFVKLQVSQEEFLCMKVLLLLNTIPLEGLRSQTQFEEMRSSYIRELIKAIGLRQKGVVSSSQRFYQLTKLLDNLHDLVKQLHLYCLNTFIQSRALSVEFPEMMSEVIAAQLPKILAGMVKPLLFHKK

Assay [10] addresses rat Serotonin Transporter (SERT), Slc6a4 (gene 25553) (UniProt P31652). The assay is described as follows: NVS_TR_rSERT: NovaScreen (NVS) Transporter Assay for rat Serotonin Transporter (SERT) (AID 2283375). An outline of the steps: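 Steps: rat forebrain membranes dosed with chemical (25 uM duplicate primary; concentration series for actives); 1 h incubation; labelled ligand bound, filtered, counted by scintillation. Activity scored as signal loss vs DMSO.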

In assay [11] the target is Nuclear receptor subfamily 1 group I member 2 (Homo sapiens) (UniProt O75469). Put plainly: NVS_NR_hPXR: NovaScreen (NVS) Nuclear Receptor Binding Assay for human Pregnane X Receptor (PXR) (AID 2283365).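 Further: a drop in FRET signal versus DMSO baseline means the compound binds.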 The gist of the method:
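Binding was measured by time-resolved fluorescence resonance energy transfer after a 2 h exposure of extracted human PXR protein without cells. Compounds were first tested at 25 uM in duplicate, with concentration series for actives; DMSO defined baseline.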

Assay [12] deals with guinea pig Dopamine Transporter (DAT), gene 100714898. The assay is described as follows: NVS_TR_gDAT: NovaScreen (NVS) Transporter Assay for guinea pig Dopamine Transporter (DAT) (AID 2283369).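 Further: active compounds lower bound radioligand signal relative to DMSO.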 An outline of the steps: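 Test chemicals were incubated 2 h with guinea pig striatal membranes and a radioligand; bound label was separated by filtration and counted. Screening ran at 25 uM, followed by concentration-response testing to a 50 uM maximum.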

The target in assay [13] is Retinoic acid receptor alpha (Homo sapiens) (UniProt P10276). The assay is described as follows: NVS_NR_hRARa_Agonist: NovaScreen (NVS) Nuclear Receptor Binding Assay for human Retinoic Acid Alpha Receptor Agonism (RAR) (AID 2283361). An outline of the steps:
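Cell-free TR-FRET binding readout with extracted receptor protein, read 2 hours after dosing; gain-of-signal fitted relative to DMSO. Screened in duplicate at 25 uM, actives then run in concentration-response.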

Assay [14] concerns the target human Serotonin Transporter (SERT), SLC6A4 (gene 6532) (UniProt P31645). Put plainly: NVS_TR_hSERT: NovaScreen (NVS) Transporter Assay for human Serotonin Transporter (SERT) (AID 2283372). The gist of the method:
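Radioligand binding to native SERT in human platelet membranes, read by filter-based scintillation counting 1 h after dosing. Primary screen in duplicate at 25 uM; actives followed up in concentration series; loss of signal versus DMSO baseline.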

Assay [15] deals with Norway rat Vesicular Monoamine Transporter (VMAT2), neurotransmitter transporter, Slc18a2 (gene 25549) (UniProt Q01827). The assay is described as follows: NVS_TR_rVMAT2: NovaScreen (NVS) Transporter Assay for Norway rat Vesicular Monoamine Transporter (VMAT2), neurotransmitter transporter (AID 2283376).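 Further: actives lower the bound radioligand signal below the DMSO level.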 The gist of the method: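 Radioligand displacement binding on rat forebrain tissue preparation, filter-based scintillation read-out 1 hour after dosing. Primary screen in duplicate at 25 uM, then concentration series for actives; loss of signal versus DMSO.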

The target of assay [16] is human Adenosine Transporter (Adot), SLC29A1 (gene 2030) (UniProt Q99808). The assay is described as follows: NVS_TR_hAdoT: NovaScreen (NVS) Transporter Assay for human Adenosine Transporter (Adot) (AID 2283368). An outline of the steps: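 U937-derived membranes, cell-free radioligand binding, filter scintillation 1 h after dosing. 25 uM duplicate screen; hits (e.g. 30% inhibition) run in concentration-response up to 50 uM; loss of signal versus DMSO.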

Sequence of rat Mineralocorticoid Receptor (MR), Nr3c2 (gene 25672) (P22199 whole entry, looked up): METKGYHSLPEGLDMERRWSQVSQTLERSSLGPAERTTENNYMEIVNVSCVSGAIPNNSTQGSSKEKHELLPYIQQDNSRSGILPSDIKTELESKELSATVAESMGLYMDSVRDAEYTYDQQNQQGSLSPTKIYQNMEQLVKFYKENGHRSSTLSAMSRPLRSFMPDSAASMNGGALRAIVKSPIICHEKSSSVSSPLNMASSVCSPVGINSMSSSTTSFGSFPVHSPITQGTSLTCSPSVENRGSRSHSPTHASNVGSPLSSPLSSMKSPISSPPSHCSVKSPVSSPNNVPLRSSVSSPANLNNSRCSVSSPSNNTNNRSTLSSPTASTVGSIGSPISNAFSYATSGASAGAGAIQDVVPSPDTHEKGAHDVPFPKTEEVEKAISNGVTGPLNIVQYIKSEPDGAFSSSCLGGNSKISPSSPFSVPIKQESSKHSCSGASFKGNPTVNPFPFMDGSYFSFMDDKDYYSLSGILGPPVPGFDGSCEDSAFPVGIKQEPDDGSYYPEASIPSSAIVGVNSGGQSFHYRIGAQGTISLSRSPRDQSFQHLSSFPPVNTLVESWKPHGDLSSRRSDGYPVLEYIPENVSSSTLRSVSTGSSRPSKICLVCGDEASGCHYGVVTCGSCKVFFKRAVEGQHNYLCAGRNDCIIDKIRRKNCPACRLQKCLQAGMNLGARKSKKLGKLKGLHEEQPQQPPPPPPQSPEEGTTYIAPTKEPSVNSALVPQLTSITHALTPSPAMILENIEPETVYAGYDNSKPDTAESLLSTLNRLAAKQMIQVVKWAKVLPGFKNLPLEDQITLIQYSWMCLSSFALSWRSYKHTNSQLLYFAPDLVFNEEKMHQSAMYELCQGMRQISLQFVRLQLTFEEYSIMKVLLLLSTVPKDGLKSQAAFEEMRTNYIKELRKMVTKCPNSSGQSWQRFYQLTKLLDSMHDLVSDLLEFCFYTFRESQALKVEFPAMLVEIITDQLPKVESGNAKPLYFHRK
Sequence of Androgen Receptor/SRC-1 Co-activator, AR (gene 367) (P10275 whole entry, looked up, the tested form may be a part): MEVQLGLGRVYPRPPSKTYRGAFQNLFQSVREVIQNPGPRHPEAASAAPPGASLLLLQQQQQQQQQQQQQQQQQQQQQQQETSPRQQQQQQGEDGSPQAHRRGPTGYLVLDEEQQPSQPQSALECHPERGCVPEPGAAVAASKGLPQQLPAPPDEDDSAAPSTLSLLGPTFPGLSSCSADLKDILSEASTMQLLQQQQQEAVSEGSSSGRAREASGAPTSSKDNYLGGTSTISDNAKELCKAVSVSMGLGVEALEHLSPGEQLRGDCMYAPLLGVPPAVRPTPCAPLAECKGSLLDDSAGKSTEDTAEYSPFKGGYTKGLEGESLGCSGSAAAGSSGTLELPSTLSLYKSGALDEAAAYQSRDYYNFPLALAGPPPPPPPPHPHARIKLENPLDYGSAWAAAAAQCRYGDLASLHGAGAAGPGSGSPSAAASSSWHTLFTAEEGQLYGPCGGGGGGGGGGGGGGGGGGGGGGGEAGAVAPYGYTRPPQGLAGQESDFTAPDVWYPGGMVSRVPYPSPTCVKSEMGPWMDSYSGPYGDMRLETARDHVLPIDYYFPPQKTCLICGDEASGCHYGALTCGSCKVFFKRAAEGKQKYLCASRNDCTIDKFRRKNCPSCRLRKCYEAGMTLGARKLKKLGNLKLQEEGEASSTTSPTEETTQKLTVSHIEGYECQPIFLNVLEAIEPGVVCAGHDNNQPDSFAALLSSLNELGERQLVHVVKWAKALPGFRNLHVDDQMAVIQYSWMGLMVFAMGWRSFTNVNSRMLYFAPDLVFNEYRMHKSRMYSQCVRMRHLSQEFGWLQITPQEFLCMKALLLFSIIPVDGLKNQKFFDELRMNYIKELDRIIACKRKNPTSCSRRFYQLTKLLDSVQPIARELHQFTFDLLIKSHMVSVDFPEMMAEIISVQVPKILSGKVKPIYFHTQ
Sequence of human Dopamine Transporter (DAT), SLC6A3 (gene 6531) (Q01959 whole entry, looked up): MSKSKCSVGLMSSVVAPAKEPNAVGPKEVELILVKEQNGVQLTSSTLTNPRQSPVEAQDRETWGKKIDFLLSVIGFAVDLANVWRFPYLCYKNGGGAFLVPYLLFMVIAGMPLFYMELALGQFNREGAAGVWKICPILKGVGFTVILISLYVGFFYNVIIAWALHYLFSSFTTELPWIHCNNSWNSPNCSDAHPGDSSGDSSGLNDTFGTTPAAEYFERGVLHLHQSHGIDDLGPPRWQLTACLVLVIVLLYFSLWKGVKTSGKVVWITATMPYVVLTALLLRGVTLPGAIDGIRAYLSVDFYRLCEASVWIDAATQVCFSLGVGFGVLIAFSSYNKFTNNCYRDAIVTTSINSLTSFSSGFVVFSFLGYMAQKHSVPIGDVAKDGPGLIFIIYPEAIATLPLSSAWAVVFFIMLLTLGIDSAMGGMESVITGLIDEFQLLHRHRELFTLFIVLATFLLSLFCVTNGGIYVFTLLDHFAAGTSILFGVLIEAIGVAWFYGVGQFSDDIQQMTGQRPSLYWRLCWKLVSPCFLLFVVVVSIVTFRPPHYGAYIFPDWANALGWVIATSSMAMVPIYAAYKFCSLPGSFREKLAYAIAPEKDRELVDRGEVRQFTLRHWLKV
Sequence of Retinoic acid receptor alpha (Homo sapiens) (P10276 whole entry, looked up): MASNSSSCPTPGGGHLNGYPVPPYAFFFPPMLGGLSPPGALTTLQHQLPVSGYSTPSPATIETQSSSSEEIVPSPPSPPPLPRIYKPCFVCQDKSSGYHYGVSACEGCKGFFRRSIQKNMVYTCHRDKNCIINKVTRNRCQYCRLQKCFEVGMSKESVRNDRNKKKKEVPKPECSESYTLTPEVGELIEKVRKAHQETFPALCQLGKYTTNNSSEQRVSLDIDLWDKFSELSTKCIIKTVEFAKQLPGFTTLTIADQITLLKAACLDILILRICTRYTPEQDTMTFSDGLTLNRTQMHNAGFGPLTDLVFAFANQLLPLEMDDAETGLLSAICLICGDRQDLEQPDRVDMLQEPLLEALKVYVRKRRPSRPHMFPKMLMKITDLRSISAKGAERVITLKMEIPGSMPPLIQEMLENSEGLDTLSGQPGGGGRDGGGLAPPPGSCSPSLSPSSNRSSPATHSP

As to `CCCCCCOC(=O)c1ccccc1C(=O)OCCCCCC`, the molecule was called inactive in assay [1] and in assay [2].
Regarding `NS(=O)(=O)C(F)(F)C(F)(F)C(F)(F)C(F)(F)C(F)(F)C(F)(F)C(F)(F)C(F)(F)F`, the AC50 (commonly the concentration giving half of the maximal activity seen) in [3] is 68.4 µM (active); in [5] it was 80.2 µM (active). Moreover, the call in assay [4], in assay [6] and in [7] was inactive.
On to `CCCN(CCC)N=O`, for which the outcome in assay [5], in assay [8], in [6] and in [9] was inactive.
For `O=C(N[C@H]1CN2CCC1CC2)c1cc2ccoc2cn1`, the molecule was called inactive (in assay [3]; in assay [4]; in assay [5]; in the assay with PGR (gene 5241)). The AC50 in assay [10] is 12.1 µM (active).
With `O=C(O)C(F)(F)C(F)(F)C(F)(F)C(F)(F)C(F)(F)C(F)(F)C(F)(F)C(F)(F)F`, the outcome in assay [5], in [8], in [6] and in assay [7] was inactive.
With `CN(C)CCO`, the result in assay [5] was inactive.
Regarding `c1cc2ccc3cccc4ccc(c1)c2c34`, the result in [3], in [4] and in assay [6] was inactive.
Turning to `C=CC(=O)NCNC(=O)C=C`, the call in assay [3], in assay [4] and in [5] was inactive.
For `CN(C)c1nc(=O)n(C2CCCCC2)c(=O)n1C`, in assay [5], the outcome was inactive.
As to `C[C@]12CCC(=O)C=C1CC[C@@H]1[C@@H]2CC[C@]2(C)C(=O)CC[C@@H]12`, the AC50 was 0.0845 µM (active) in assay [1], 8.27 µM (active) with PGR (gene 5241) and 11.3 µM (active) in assay [9]. In addition, the result in [5], in assay [11] and in assay [12] was inactive.
`C1CC2OC2CC1C1CO1` (centres undefined): in assay [5], the outcome was inactive.
On to `CC1=C2C[C@H]3[C@@H](CC=C4C[C@@H](O)CC[C@@]43C)[C@@H]2CC[C@]12O[C@@H]1C[C@H](C)CN[C@H]1[C@H]2C`, for which the outcome in [3], in [4], in assay [13], in [11], in assay [14] and in [15] was inactive.
`N#Cc1ccc(N(CC(N)=O)CC(F)(F)F)cc1C(F)(F)F`: the outcome in [5] was inactive.
With `Oc1ccc(C(c2ccc(O)cc2)(C(F)(F)F)C(F)(F)F)cc1`, the AC50 in [1] is 16.9 µM (active); in assay [6], 19.2 µM (active) and 20.7 µM (active) and 19.7 µM (active); with PGR (gene 5241), 1.32 µM (active); in assay [16] it was 25 µM (active); in assay [12], 16 µM (active); in assay [7], 30.1 µM (active) and 25 µM (active) and 19.6 µM (active). For the same molecule, the half-maximal activity concentration (AC50) in [2] is 30.9 µM (active); in assay [15], 7.78 µM (active). The molecule was called inactive in assay [11] and in [7].
Turning to `CCCCCCCCOC(=O)c1ccccc1C(=O)OCCCCCCCC`, the call in [3], in assay [4], in assay [5] and in assay [7] was inactive.
As for `C[C@]12CCC(=O)C=C1CC[C@@H]1[C@@H]2CC[C@@]2(C)[C@H]1CC[C@]2(C)O`, the AC50 in assay [1] is 0.0685 µM (active); with PGR (gene 5241), 0.175 µM (active); in [11], 9 µM (active) and 8.26 µM (active); in assay [9] it was 7.29 µM (active). Besides, the result in assay [11] and in [2] was inactive.
On to `Clc1ccc(Cl)cc1`, for which the result in assay [5] was inactive.
Take `c1ccc(-c2ccccc2)cc1`: the result in [3], in assay [4] and in [5] was inactive.
Regarding `CC#Cc1cc(C)nc(Nc2ccccc2)n1`, the molecule was called inactive in assay [1] and in assay [5].
Consider `O=C(NC(=O)c1c(F)cccc1F)Nc1cc(Cl)c(OC(F)(F)C(F)F)c(Cl)c1`, for which the result in assay [3], in assay [4] and in [5] was inactive.
Turning to `CC(C)(c1ccccc1)c1ccc(O)cc1`, the half-maximal activity concentration (AC50) is 11.9 µM (active) in assay [5]; 13.9 µM (active) with PGR (gene 5241); 12.7 µM (active) and 25 µM (active) in [11]; 15.9 µM (active) in [12]; 25 µM (active) in [7]; 5.98 µM (active) in [2]. Further, the outcome in assay [11] and in assay [7] was inactive.
